An excerpt weighted towards active compounds, which were near 7.2% of everything screened.
FMDV antiviral: High Throughput Screening for Foot and Mouth Disease Virus Antivirals; FMDV antiviral cell-based qHTS; Potency, µM (highest dose often 57.9 µM), for inactives: at the highest dose activity change, negative = inhibition, hits mostly inhibitors; actives 1.2% (n = 410,000); calls by dose curve; tested in HEK293T cells; also: read-out not given here; nearly all actives have a fitted effect of over 45% in size
LASV entry inh: qHTS for Inhibitors of binding or entry into cells for Lassa Virus; Lassa virus pseudotype entry inhibition, cell reporter; Potency, µM (highest dose often 37.9 µM), without a hit: at the top dose activity change, negative = inhibition, hits mostly inhibitors; actives 1.2% (n = 300,000); AID 540256, 2011; calls by dose curve; tested in HEK293 cells; also: nearly all actives have a fitted effect of over 50% in size
Marburg entry inh: qHTS for inhibitors of binding or entry into cells for Marburg Virus | Marburg virus pseudotyped entry inhibition, cell reporter | Potency, µM (doses to about 37.8 µM), without a hit: at the top dose activity change, negative = inhibition, most hits filed as inhibitors | actives 1.8% (n = 300,000); calls by dose curve; tested in HEK293 cells
RE007 growth inh: qHTS Assay for Inhibitors of the HIV-1 protein Vpr; S. pombe RE007 Vpr strain, BacTiter-Glo ATP luminescence, 24 h; actives 0.21% (n = 360,000); Potency, µM (highest dose often 92.2 µM), for inactives: at the top dose activity change, negative = less growth, hits mostly inhibitors; active = well fitted falling curve with a large enough effect; inconclusive = small, poorly fitted or top-dose-only effect; inactive = no such curve, though single readings can be large or run the other way; also: nearly all actives have a fitted effect of over 50% in size
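Fission yeast strain RE007, carrying one chromosomally integrated HIV-1 vpr copy, was seeded at OD 0.01 in PMG+AL medium with 23 nL pinned compound. After 24 h at 30 °C and 99% humidity, viability was read by BacTiter-Glo luminescence.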
HCV inh: qHTS Assay for Inhibitors of Hepatitis C Virus (HCV). Huh7.5.1 HCVcc-Cre infection, luciferase reporter, 44 h. actives 3.4% (n = 340,000). Potency, µM (top dose mostly 41.8 µM), for the others: at the top dose activity change, negative = inhibition, most hits filed as inhibitors
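Compounds are dispensed onto cells plated 4 h earlier at 1,000 per well, with HCVcc-Cre virus (about 0.5 moi) added next. Following 44 h of culture, luminescent signal is measured for 15 sec after 15 min with substrate at room temperature.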
Sm TGR block: qHTS Assay for the Inhibitors of Schistosoma Mansoni Peroxiredoxins | AID 485364, 2010 | Potency, µM (series often up to 114 µM), inactives show at the top dose activity change, negative = inhibition, usual class: inhibitors | Schistosoma mansoni thioredoxin glutathione reductase (TGR), Q962Y6 | actives 3% (n = 360,000) | purified TGR, DTNB reduction, TNB absorbance 405 nm; also: nearly all actives have a fitted effect of over 60% in size
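TGR 20 nM + NADPH 100 uM (dispensed conc.), cpd preinc 15 min RT; start with NADPH (500 uM addition) then DTNB (15 mM addition). Kinetic TNB absorbance, 405 nm filter. Four-parameter Hill fit across titration.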
* marks the source's active call; other numbers are inactive results; [ ] = dose if it differs, or a comment. Unless noted, calls follow the shape of the dose curve; as a rule, active = well fitted curve in the direction sought with a large enough effect; inconclusive = small, poorly fitted or top-dose-only effect, or another doubt; inactive = no such curve, though single readings can be large; an effect the other way counts as inactive or inconclusive. % is scaled to controls: 0 for no effect and ±100 for the full control effect; potency is read from the fitted curve at half-maximal effect.

What do the screens show for `CC1C(=O)N(Cc2ccccc2F)c2ccccc2N1C(=O)c1c(F)cccc1F` (stereo unspecified)?
FMDV antiviral: 35µM*; RE007 growth inh: -5%; HCV inh: inconclusive; Sm TGR block: -5%

How did O=C(Nc1ccccc1C(=O)OCc1cc(=O)n2nc(C3CC3)sc2n1)c1ccc(Cl)cc1 do in these assays?
FMDV antiviral: -13%; LASV entry inh: 18%[46.1 µM]; Sm TGR block: -1%

Results for Cc1cn2c(=O)c(S(=O)(=O)Nc3ccc(F)cc3F)c(C)nc2s1 ?
FMDV antiviral: -1%; LASV entry inh: -17%[46.1 µM]; Sm TGR block: -1%

Results for Cc1nn(C2CCS(=O)(=O)C2)c2nc(C3CC3)cc(C(=O)Nc3cccc(C#N)c3)c12 (stereo unspecified) ?
FMDV antiviral: -22%; LASV entry inh: -26%; Marburg entry inh: -22%[46.1 µM]; RE007 growth inh: -4%; HCV inh: inconclusive; Sm TGR block: 5%

What do the screens show for `COC(=O)c1cc(=O)n(Cc2ccc(F)cc2)c(=Nc2ccccc2)s1`?
FMDV antiviral: inconclusive; RE007 growth inh: 11%; HCV inh: inconclusive; Sm TGR block: 7%

What do the screens show for `COc1ccc2cc(C(C)C(=O)Nc3cccc(S(=O)(=O)N(C)C)c3)ccc2c1` (stereo unspecified)?
FMDV antiviral: 14%; LASV entry inh: inconclusive; Marburg entry inh: inconclusive; RE007 growth inh: -4%; HCV inh: 25µM*; Sm TGR block: -1%

How did CCC(=O)c1cc(F)c(N2CCN(S(=O)(=O)c3ccc(C)cc3)CC2)cc1C do in these assays?
FMDV antiviral: inconclusive; LASV entry inh: -24%; Marburg entry inh: inconclusive; RE007 growth inh: 8%; HCV inh: 13µM*; Sm TGR block: 7%

How did Cc1ccccc1S(=O)Cc1ccc(C(=O)NCc2ccccc2Cl)o1 (stereo unspecified) do in these assays?
FMDV antiviral: -21%; LASV entry inh: inconclusive; Marburg entry inh: -1%[46.1 µM]; Sm TGR block: -3%

How did CC(C)N(C(=O)[C@H]1C[C@H](CC(=O)NCCCN(C)C)C(=O)N2CCc3c([nH]c4ccc(Cl)cc34)[C@]12C)C(C)C do in these assays?
FMDV antiviral: -14%; RE007 growth inh: 6%; HCV inh: 10µM*

How did CC(C)C[C@@H]1COc2cccc(NN3CCN(C)CC3)c2S(=O)(=O)N1 do in these assays?
LASV entry inh: -1%[46.1 µM]

What do the screens show for `NCCCn1c(C(=O)c2cc(Cl)c(N)c(Cl)c2)c2ccc([N+](=O)[O-])cc2[n+]1[O-]`?
FMDV antiviral: -14%; RE007 growth inh: -15%; HCV inh: inconclusive; Sm TGR block: 40µM*

What do the screens show for `CC(=O)/C(=C/c1ccccc1)C(=O)Nc1ccccc1C`?
FMDV antiviral: 14µM*; RE007 growth inh: 0%; HCV inh: inconclusive; Sm TGR block: 45µM*

What do the screens show for `CCC(C(=O)NCCC(C)C)N(C(=O)Cn1nnc(-c2ccc(C)cc2)n1)c1cccc(O)c1` (stereo unspecified)?
FMDV antiviral: inconclusive; LASV entry inh: -12%[46.1 µM]; Marburg entry inh: inconclusive; Sm TGR block: 11%

What do the screens show for `O=C(CCNc1cccc(Cl)c1)c1ccco1`?
FMDV antiviral: 26%; LASV entry inh: 12%; Marburg entry inh: 2%; RE007 growth inh: -30%; HCV inh: -7%; Sm TGR block: 11µM*

How did O=C(/C=C/c1ccco1)Nc1ccc2nn(-c3ccccc3)nc2c1 do in these assays?
FMDV antiviral: 9%; LASV entry inh: 18%; Marburg entry inh: inconclusive; RE007 growth inh: 4%; HCV inh: inconclusive; Sm TGR block: 32µM*

How did CC(=O)c1ccccc1C(=O)NCC1Cc2cccc(-c3cccnc3)c2O1 (stereo unspecified) do in these assays?
FMDV antiviral: 0%

How did Cc1ccc2c(c1)cc(CN(Cc1cccs1)C(=O)c1ccco1)c1nnnn12 do in these assays?
FMDV antiviral: -23%; LASV entry inh: 16µM*; Marburg entry inh: inconclusive; RE007 growth inh: -14%; HCV inh: inconclusive; Sm TGR block: 6%

Results for CCc1cccc(CC)c1N(COC)C(=O)Cn1c(C)nc2ccccc21 ?
FMDV antiviral: 10µM*; LASV entry inh: -18%[46.1 µM]; Sm TGR block: 0%

What do the screens show for `CCOC(=O)c1c[nH]c(=S)n(-c2ccccc2)c1=O`?
FMDV antiviral: 11%; RE007 growth inh: 3%; HCV inh: 17%; Sm TGR block: -9%

How did COC1C=CC=C(C)C(=O)NC2=CC(=O)C(N)=C(CC(C)CC(OC)C(O)C(C)C=C(C)C1OC(N)=O)C2=O (stereo unspecified) do in these assays?
FMDV antiviral: 10µM*; LASV entry inh: 0.45µM*; Marburg entry inh: 0.2µM*; RE007 growth inh: 6%; HCV inh: inconclusive

What do the screens show for `O=C(Nc1ccc(-c2nc3ccccc3o2)c(O)c1)c1cc(-n2cnnc2)ccc1Cl`?
FMDV antiviral: 13µM*; LASV entry inh: 3%; Marburg entry inh: inconclusive; RE007 growth inh: -18%; HCV inh: 11µM*; Sm TGR block: -4%

How did CN(Cc1ccccc1N1CCCC1)C(=O)c1cc2cc(Cl)ccc2o1 do in these assays?
FMDV antiviral: inconclusive; RE007 growth inh: 1%; HCV inh: 11µM*; Sm TGR block: -4%

Results for COc1cc(/C=C/C(=O)OC(C)C(=O)Nc2ccc(Cl)cn2)ccc1OC(F)F (stereo unspecified) ?
FMDV antiviral: inconclusive; LASV entry inh: -7%; Marburg entry inh: inconclusive; RE007 growth inh: -7%; HCV inh: inconclusive

Results for COC1=CC(=O)OC(c2ccc(C#N)cc2)C1 (stereo unspecified) ?
FMDV antiviral: -2%; RE007 growth inh: -2%

How did Cc1ccc(/C=C/C(=O)OC(C)C(=O)Nc2ccc(Cl)cn2)o1 (stereo unspecified) do in these assays?
FMDV antiviral: -13%; LASV entry inh: -1%; Marburg entry inh: inconclusive; RE007 growth inh: 5%; HCV inh: -19%; Sm TGR block: 13µM*

What do the screens show for `CSc1ccc(CNC(=O)C2CCN(c3nnc(-n4cccc4CNc4ccc(C)cc4)s3)CC2)cc1`?
FMDV antiviral: -28%; Marburg entry inh: -8%[46.1 µM]; Sm TGR block: -8%
